According to PubChem BioAssay AID720487 (Milwaukee Institute for Drug Discovery, 2013):
The list shows a part of the results. Unmarked numbers belong to inactive results.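 How the source made its calls: active means fluorescence interference ratio at or above 1.2, signal boosting, or at or below 0.8, signal quenching; inactive means ratio between 0.8 and 1.2.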

Experiment: Cy5 fluorescence interference with SSB-bound oligo, artefact control for HCV NS3 helicase inhibitor project, biochemical, E. coli SSB, selected ChemBridge compounds (AID 720487);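 further: ratio of compound well signal to mean negative control signal so 1 means no effect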
Details: Cy5-dT15/E. coli SSB fluorescence interference; at 100 µM; actives lie on both sides

CCOc1cc(C=C2C(=O)NC(=O)NC2=O)cc(Br)c1OCCOc1ccccc1C
fluorescence interference ratio: 0.894
